Results filed as inconclusive are left out. The source made the active and inactive calls. The call rests on the fitted dose curve; in most records, active means well fitted curve in the direction sought with a large enough effect in the repeat runs; inconclusive means weak or mixed curves; inactive means no such curve, though single readings can be large; an effect the other way counts as inactive or inconclusive.
How the values were obtained:
[1] = qHTS RealTime-Glo MT Cell Viability Assay in HEK293 cells - 32 hour (AID 1224868); further: top concentration of the series differs between compounds; nearly all actives have a fitted effect of over 50% in size
Method in brief: (§1)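 Tox21 10K qHTS, HEK293, 600 cells/well, RealTime-Glo reagent co-dispensed with cells; 5 h preincubation, compound by pintool, 37 C, luminescence at 0–40 h.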

[2] = A CellTox Green Cytotoxicity Assay to monitor cytotoxicity in HEK293 cells - 0 hour (AID 1224869); further: nearly all actives have a fitted effect of over 50% in size
Method in brief: (§2)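 Homogeneous no-lysis format: HEK293 cell suspension mixed with CellTox Green reagent, seeded, incubated 5 h at 37 C/5% CO2, then dosed by pintool with compound in DMSO.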

[3] = qHTS RealTime-Glo MT Cell Viability Assay in HepG2 cells - 40 hour (AID 1224870); further: nearly all actives have a fitted effect of over 50% in size
Method in brief: (§3)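 HepG2 cells (600/well) mixed with RealTime-Glo MT reagent, settled 5 h at 37 C/5% CO2 before compound addition. Nonlytic NanoLuc luminescence from viable-cell prosubstrate reduction read repeatedly during 40 h treatment at 37 C.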

[4] = A CellTox Green Cytotoxicity Assay to monitor cytotoxicity in HEK293 cells - 40 hour (AID 1224871); further: nearly all actives have a fitted effect of over 45% in size
Method in brief: as §2

[5] = qHTS RealTime-Glo MT Cell Viability Assay in HEK293 cells - 16 hour (AID 1224872); further: top concentration of the series differs between compounds; nearly all actives have a fitted effect of over 50% in size
Method in brief: as §1

[6] = qHTS RealTime-Glo MT Cell Viability Assay in HepG2 cells - 8 hour (AID 1224873); further: nearly all actives have a fitted effect of over 55% in size
Method in brief: as §3

[7] = A CellTox Green Cytotoxicity Assay to monitor cytotoxicity in HEK293 cells - 24 hour (AID 1224875); further: series mostly up to about 77 µM; nearly all actives have a fitted effect of over 45% in size
Method in brief: as §2

[8] = A CellTox Green Cytotoxicity Assay to monitor cytotoxicity in HepG2 cells - 16 hour (AID 1224876); further: nearly all actives have a fitted effect of over 45% in size
Method in brief: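 Fluorescent DNA-binding dye, 600 HepG2 cells/well, 5 h preincubation then compound in DMSO; same plates read at 0–40 h, 37 C.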

[9] = qHTS RealTime-Glo MT Cell Viability Assay in HepG2 cells - 32 hour (AID 1224877); further: nearly all actives have a fitted effect of over 55% in size
Method in brief: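 Cells + NanoLuc/prosubstrate dispensed (600 cells/well) → 5 h at 37 C/5% CO2 → compounds in DMSO transferred → 40 h incubation at 37 C, luminescence read at 0, 8, 16, 24, 32, 40 h.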

[10] = qHTS RealTime-Glo MT Cell Viability Assay in HEK293 cells - 40 hour (AID 1224874); settings: RealTime-Glo luminescence; max response: active compounds read low; further: nearly all actives have a fitted effect of over 50% in size
Method in brief: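 Measured as luminescence from the same continuously cultured HEK293 wells at successive time points (0, 8, 16, 24, 32, 40 h) after compound addition. Reagent present from seeding; dosing at 5 h; incubation 37 C.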
On the % scale 0 is the no-effect control and ±100 the full control effect.

CCO
inactive: Potency [1] | Potency [2] | outcome [3] | Potency [4] | Potency [5] | outcome [6] | Potency [7] | Potency [8] | outcome [9]

C/C(=C1\CCOC(=O)S1)N(C=O)Cc1cnc(C)nc1N
inactive: Potency [1] | Potency [2] | outcome [3] | Potency [4] | Potency [5] | outcome [6] | Potency [7] | Potency [8] | outcome [9]

CCCCCCCCCCCCCCCCCCOCCO
inactive: activity change, negative = cytotoxic [1] -2.29% [at 15.8 µM] | cytotoxicity [2] 1.2% [at 15.8 µM] | activity change, negative = cytotoxic [3] -6.69% [at 15.8 µM] | cytotoxicity increase [4] 8.77% [at 15.8 µM] | viability change, negative = cytotoxic [6] -3.15% [at 15.8 µM] | max response [10] -1.04% | activity change [7] 5.76% [at 15.8 µM, active compounds read high] | cytotoxicity increase [8] 0.179% [at 15.8 µM] | activity change, negative = cytotoxic [9] -5.24% [at 15.8 µM]

COCCc1ccccn1
inactive: Potency [1] | Potency [2] | outcome [3] | Potency [4] | outcome [6] | max response [10] -3.81% | Potency [7] | Potency [8] | outcome [9]

C[C@H]1[C@@H](c2ccccc2)NC(=O)N1C
inactive: Potency [1] | Potency [2] | outcome [3] | Potency [4] | outcome [6] | max response [10] -8.69% | Potency [7] | Potency [8] | outcome [9]

Cc1c(NC(=O)c2cccnc2)c(=O)n(-c2ccccc2)n1C
inactive: Potency [1] | Potency [2] | outcome [3] | Potency [4] | Potency [5] | outcome [6] | Potency [7] | Potency [8] | outcome [9]

O=NN(CCCl)C(=O)NC1CCCCC1
inactive: Potency [1] | Potency [2] | outcome [3] | Potency [4] | Potency [5] | outcome [6] | Potency [7] | Potency [8] | outcome [9]

CCN1CCCC1CN (stereo not given)
inactive: Potency [1] | Potency [2] | outcome [3] | Potency [4] | outcome [6] | max response [10] 9.62% | Potency [7] | Potency [8] | outcome [9]

C[C@]12CCC(=O)C=C1CC[C@H]1[C@@H]3CC[C@](O)(C(=O)CO)[C@@]3(C)C[C@H](O)[C@@]12F
inactive: Potency [1] | Potency [2] | outcome [3] | Potency [4] | Potency [5] | outcome [6] | Potency [7] | Potency [8] | outcome [9]

Cc1ccc(C(C)NC(=O)[C@@H](NC(=O)OC(C)C)C(C)C)cc1 (stereo not given in full)
inactive: Potency [1] | Potency [2] | outcome [3] | Potency [4] | outcome [6] | max response [10] -6.73% | Potency [7] | Potency [8] | outcome [9]

C=CC(=O)CCCCC
inactive: Potency [1] | Potency [2] | outcome [3] | Potency [4] | Potency [5] | outcome [6] | Potency [7] | Potency [8] | outcome [9]

O=C(O)CSCC(=O)NC1CCSC1=O (stereo not given)
inactive: Potency [1] | Potency [2] | outcome [3] | Potency [4] | outcome [6] | max response [10] -1.55% | Potency [7] | Potency [8] | outcome [9]

C=C(C)[C@@H]1CC=C(C)C(=O)C1
inactive: Potency [1] | Potency [2] | outcome [3] | Potency [4] | Potency [5] | outcome [6] | Potency [7] | Potency [8] | outcome [9]

CO[C@@]1(NC(=O)Cc2cccs2)C(=O)N2C(C(=O)O)=C(COC(N)=O)CS[C@@H]21
inactive: Potency [1] | Potency [2] | outcome [3] | Potency [4] | Potency [5] | outcome [6] | Potency [7] | Potency [8] | outcome [9]

O=C1CCCCO1
inactive: Potency [1] | Potency [2] | outcome [3] | Potency [4] | Potency [5] | outcome [6] | Potency [7] | Potency [8] | outcome [9]

O=Cc1cc2ccccc2o1
inactive: Potency [1] | Potency [2] | outcome [3] | Potency [4] | outcome [6] | max response [10] -1.57% | Potency [7] | Potency [8] | outcome [9]

CCOC(CN1CCN(CC(C)C(=O)c2ccccc2)CC1)c1ccccc1 (stereo not given)
inactive: activity change, negative = cytotoxic [1] -29.5% [at 15.8 µM] | cytotoxicity [2] -3.29% [at 15.8 µM] | activity change, negative = cytotoxic [3] 0.0501% [at 15.8 µM] | cytotoxicity increase [4] -2.53% [at 15.8 µM] | viability change, negative = cytotoxic [6] -2.57% [at 15.8 µM] | max response [10] -27.6% | activity change [7] -4.62% [at 15.8 µM, active compounds read high] | cytotoxicity increase [8] -21.5% [at 15.8 µM] | activity change, negative = cytotoxic [9] 0.188% [at 15.8 µM]

CCCSSCCC
inactive: Potency [1] | Potency [2] | outcome [3] | Potency [4] | outcome [6] | max response [10] 2.19% | Potency [7] | Potency [8] | outcome [9]

C=Cc1ccc(C(C)(C)C)cc1
inactive: Potency [1] | Potency [2] | outcome [3] | Potency [4] | outcome [6] | max response [10] -0.639% | Potency [7] | Potency [8] | outcome [9]

CC1OCCC1=O (stereo not given)
inactive: Potency [1] | Potency [2] | outcome [3] | Potency [4] | Potency [5] | outcome [6] | Potency [7] | Potency [8] | outcome [9]

CC/C=C\CCOC(=O)c1ccccc1O
inactive: Potency [1] | Potency [2] | outcome [3] | Potency [4] | Potency [5] | outcome [6] | Potency [7] | outcome [9]

CN(C)CCOC(=O)C(c1ccccc1)C1(O)CCCC1 (stereo not given)
inactive: Potency [1] | Potency [2] | outcome [3] | Potency [4] | outcome [6] | max response [10] -2.33% | Potency [7] | Potency [8] | outcome [9]

CNCCS(=O)(=O)O
inactive: Potency [1] | Potency [2] | outcome [3] | Potency [4] | Potency [5] | outcome [6] | Potency [7] | Potency [8] | outcome [9]

CCCCCCCCCCOC(C)=O
inactive: Potency [1] | Potency [2] | outcome [3] | Potency [4] | Potency [5] | outcome [6] | Potency [7] | Potency [8] | outcome [9]

Source: PubChem BioAssay (Tox21)
